# Measurements as given in the supplement of paper PMC10849652.
# About 8,800 targets were measured; listed, in parts, are those with a hit and a random draw of the rest. About 0.5% of all pairs of compound and target were hits. A number with no mark means an inactive call.
# Experiments:
# Test in all cases: log2 fold change, soluble protein after heating vs DMSO (PISA); higher = thermal stabilisation; K562 lysate, 10 uM; active = over 0.2 and 3.5 SD of the protein, either way, in both replicates (recomputed)
# alvocidib = compound: CN1CC[C@H](c2c(O)cc(O)c3c(=O)cc(-c4ccccc4Cl)oc23)[C@H](O)C1 [alvocidib]
# Method in brief: (§1)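 Following dounce homogenisation of K562 pellets in PBS pH 7.4 with 1 mM MgCl2, crude extract at 1 mg/mL protein was incubated for 30 min with 10 μM compound. Aliquots were then heated for 3 min over 48°C-58°C and pooled, NP-40 was added to 0.5% at 4°C, and soluble protein was recovered as the supernatant at 21,000xg for 90 min. Channel-sum-equalised TMTpro 16plex LC-MS/MS quantified this protein. Each value, from duplicates, is a log-two fold change in thermal stability relative to solvent controls.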
# Tubastatin A = compound: CN1CCc2c(c3ccccc3n2Cc2ccc(C(=O)NO)cc2)C1 [Tubastatin A]
# Method in brief: as §1
# [1] = compound: CNC(=O)C1=CC=CC=C1NC2=NC(=NC=C2Cl)NC3=C(C=C(C=C3)N4CCOCC4)OC
# Method in brief: as §1
# defactinib = compound: CNC(=O)c1ccc(Nc2ncc(C(F)(F)F)c(NCc3nccnc3N(C)S(C)(=O)=O)n2)cc1 [defactinib]
# Method in brief: as §1
# [2] = compound: CNc1nc(-c2ccc3c(N)n[nH]c3c2)cc(N2C[C@@H](C(=O)NC3CCCCC3)CC[C@H]2C)n1
# Method in brief: as §1
# encorafenib = compound: COC(=O)N[C@@H](C)CNc1nccc(-c2cn(C(C)C)nc2-c2cc(Cl)cc(NS(C)(=O)=O)c2F)n1 [encorafenib]
# Method in brief: as §1
# [3] = compound: COC(=O)[C@H](CCSC)NC(=O)C1=C(C=C(C=C1)NC[C@H](CS)N)C2=CC=CC=C2
# Method in brief: as §1
# alisertib = compound: COc1cc(Nc2ncc3c(n2)-c2ccc(Cl)cc2C(c2c(F)cccc2OC)=NC3)ccc1C(=O)O [alisertib]
# Method in brief: as §1
# [4] = compound: COc1cc2nc(-c3cc(F)ccc3O)nc(N[C@@H]3CNC[C@H]3C(C)(C)O)c2cc1OC
# Method in brief: as §1
# gefitinib = compound: COc1cc2ncnc(Nc3ccc(F)c(Cl)c3)c2cc1OCCCN1CCOCC1 [gefitinib]
# Method in brief: as §1
# lapatinib = compound: CS(=O)(=O)CCNCc1ccc(-c2ccc3ncnc(Nc4ccc(OCc5cccc(F)c5)c(Cl)c4)c3c2)o1 [lapatinib]
# Method in brief: as §1
# pictilisib = compound: CS(=O)(=O)N1CCN(Cc2cc3nc(-c4cccc5[nH]ncc45)nc(N4CCOCC4)c3s2)CC1 [pictilisib]
# Method in brief: as §1
# crizotinib = compound: C[C@@H](Oc1cc(-c2cnn(C3CCNCC3)c2)cnc1N)c1c(Cl)ccc(F)c1Cl [crizotinib]
# Method in brief: as §1
# [5] = compound: C[C@H](C1=CC=C(C=C1)C(=O)NC2=C3C=CNC3=NC=C2)N
# Method in brief: as §1
# duvelisib = compound: C[C@H](Nc1ncnc2nc[nH]c12)c1cc2cccc(Cl)c2c(=O)n1-c1ccccc1 [duvelisib]
# Method in brief: as §1
# gandotinib = compound: Cc1cc(Nc2cc(CN3CCOCC3)c3nc(C)c(Cc4ccc(Cl)cc4F)n3n2)n[nH]1 [gandotinib]
# Method in brief: as §1
# tozasertib = compound: Cc1cc(Nc2cc(N3CCN(C)CC3)nc(Sc3ccc(NC(=O)C4CC4)cc3)n2)n[nH]1 [tozasertib]
# Method in brief: as §1
# doramapimod = compound: Cc1ccc(-n2nc(C(C)(C)C)cc2NC(=O)Nc2ccc(OCCN3CCOCC3)c3ccccc23)cc1 [doramapimod]
# Method in brief: as §1
# bafetinib = compound: Cc1ccc(NC(=O)c2ccc(CN3CC[C@H](N(C)C)C3)c(C(F)(F)F)c2)cc1Nc1nccc(-c2cncnc2)n1 [bafetinib]
# Method in brief: as §1
# [6] = compound: Cc1cccc(CC(=O)N2CCc3c2ccc(-c2cn(C)c4ncnc(N)c24)c3F)n1
# Method in brief: as §1
# Sequence of UniProt P23219 (P23219 whole entry, looked up): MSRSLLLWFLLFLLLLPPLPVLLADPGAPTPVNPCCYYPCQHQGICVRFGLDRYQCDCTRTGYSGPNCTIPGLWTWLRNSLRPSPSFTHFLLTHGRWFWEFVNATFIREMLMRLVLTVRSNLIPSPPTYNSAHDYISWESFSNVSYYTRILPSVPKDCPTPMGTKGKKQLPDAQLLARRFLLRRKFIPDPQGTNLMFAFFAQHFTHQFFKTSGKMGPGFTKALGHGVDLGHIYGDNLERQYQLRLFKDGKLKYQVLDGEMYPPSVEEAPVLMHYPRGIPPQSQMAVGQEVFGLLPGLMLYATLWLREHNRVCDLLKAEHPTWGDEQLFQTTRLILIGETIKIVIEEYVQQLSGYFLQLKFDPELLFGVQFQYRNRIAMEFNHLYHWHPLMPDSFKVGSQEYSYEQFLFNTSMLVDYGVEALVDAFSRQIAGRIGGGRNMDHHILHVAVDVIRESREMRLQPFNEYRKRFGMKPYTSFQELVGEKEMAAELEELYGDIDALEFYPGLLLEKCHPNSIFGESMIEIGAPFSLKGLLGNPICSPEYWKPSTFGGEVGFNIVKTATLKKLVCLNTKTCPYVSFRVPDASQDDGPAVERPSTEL
# Sequence of UniProt Q05397 (Q05397 whole entry, looked up): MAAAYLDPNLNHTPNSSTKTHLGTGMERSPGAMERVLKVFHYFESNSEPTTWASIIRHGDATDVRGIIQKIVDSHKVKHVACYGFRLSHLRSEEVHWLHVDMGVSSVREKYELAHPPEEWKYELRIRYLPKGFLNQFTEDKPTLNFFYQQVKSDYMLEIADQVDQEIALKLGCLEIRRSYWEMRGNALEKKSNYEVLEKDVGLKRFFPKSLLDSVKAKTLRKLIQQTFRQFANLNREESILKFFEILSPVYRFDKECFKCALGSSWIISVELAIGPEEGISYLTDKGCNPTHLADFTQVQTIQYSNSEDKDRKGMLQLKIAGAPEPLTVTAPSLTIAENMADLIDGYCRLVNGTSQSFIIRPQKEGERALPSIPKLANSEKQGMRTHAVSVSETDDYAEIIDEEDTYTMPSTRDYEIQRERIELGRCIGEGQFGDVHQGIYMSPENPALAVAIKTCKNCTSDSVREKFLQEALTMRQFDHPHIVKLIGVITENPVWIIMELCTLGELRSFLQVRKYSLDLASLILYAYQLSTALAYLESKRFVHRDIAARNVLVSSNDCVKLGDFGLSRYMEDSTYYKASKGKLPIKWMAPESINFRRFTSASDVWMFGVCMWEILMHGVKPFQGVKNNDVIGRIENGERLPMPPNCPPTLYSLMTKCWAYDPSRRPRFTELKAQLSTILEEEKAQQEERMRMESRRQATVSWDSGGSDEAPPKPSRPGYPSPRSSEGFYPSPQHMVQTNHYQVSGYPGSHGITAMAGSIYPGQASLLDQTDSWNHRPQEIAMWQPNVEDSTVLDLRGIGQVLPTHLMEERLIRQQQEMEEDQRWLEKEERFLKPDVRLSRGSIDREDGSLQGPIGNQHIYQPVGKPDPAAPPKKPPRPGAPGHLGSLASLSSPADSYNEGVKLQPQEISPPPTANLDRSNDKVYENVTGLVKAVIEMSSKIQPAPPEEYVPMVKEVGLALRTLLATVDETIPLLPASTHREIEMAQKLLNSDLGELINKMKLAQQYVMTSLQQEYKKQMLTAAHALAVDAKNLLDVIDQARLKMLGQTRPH
# Sequence of UniProt P28328 (P28328 whole entry, looked up): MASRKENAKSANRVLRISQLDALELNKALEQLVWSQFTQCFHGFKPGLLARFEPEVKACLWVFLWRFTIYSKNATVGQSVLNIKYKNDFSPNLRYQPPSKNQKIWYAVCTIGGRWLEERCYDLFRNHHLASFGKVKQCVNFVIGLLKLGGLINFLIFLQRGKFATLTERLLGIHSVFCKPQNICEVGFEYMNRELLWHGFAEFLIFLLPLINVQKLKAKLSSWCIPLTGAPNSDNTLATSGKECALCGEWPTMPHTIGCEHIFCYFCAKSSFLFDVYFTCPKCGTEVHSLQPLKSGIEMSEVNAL
# Sequence of UniProt P54277 (P54277 whole entry, looked up): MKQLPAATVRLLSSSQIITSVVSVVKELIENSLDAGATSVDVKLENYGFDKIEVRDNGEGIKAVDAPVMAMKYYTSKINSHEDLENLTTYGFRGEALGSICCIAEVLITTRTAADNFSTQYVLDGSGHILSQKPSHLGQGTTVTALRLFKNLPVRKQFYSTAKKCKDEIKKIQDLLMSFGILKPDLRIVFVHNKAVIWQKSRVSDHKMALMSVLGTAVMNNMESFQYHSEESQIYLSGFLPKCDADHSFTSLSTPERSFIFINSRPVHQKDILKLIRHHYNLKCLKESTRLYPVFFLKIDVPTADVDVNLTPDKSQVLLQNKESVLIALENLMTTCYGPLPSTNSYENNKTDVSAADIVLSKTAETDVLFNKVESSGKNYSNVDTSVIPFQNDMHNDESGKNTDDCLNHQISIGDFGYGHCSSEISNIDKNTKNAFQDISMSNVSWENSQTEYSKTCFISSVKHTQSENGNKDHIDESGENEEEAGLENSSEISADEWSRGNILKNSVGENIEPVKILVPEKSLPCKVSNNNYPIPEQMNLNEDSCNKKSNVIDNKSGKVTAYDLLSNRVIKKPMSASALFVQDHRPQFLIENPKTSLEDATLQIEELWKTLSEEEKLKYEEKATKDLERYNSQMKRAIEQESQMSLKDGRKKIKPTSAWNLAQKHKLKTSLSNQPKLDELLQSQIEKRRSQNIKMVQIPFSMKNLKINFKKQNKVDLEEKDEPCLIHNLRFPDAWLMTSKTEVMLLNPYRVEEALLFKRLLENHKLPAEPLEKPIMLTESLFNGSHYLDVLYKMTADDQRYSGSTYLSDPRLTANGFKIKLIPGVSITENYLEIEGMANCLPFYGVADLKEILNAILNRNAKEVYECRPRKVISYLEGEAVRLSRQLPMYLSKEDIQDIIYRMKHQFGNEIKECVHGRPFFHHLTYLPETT
# Sequence of UniProt Q12972 (Q12972 whole entry, looked up): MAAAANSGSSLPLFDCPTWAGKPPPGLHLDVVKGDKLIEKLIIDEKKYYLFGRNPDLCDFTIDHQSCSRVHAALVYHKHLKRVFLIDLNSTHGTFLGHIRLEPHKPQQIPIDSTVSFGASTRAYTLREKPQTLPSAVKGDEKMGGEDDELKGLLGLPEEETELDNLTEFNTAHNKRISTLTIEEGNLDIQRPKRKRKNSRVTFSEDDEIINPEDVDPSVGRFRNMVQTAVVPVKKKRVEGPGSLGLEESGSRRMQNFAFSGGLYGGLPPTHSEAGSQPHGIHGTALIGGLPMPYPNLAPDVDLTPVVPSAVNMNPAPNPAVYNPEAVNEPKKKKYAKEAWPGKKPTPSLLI
# Sequence of UniProt P78356 (P78356 whole entry, looked up): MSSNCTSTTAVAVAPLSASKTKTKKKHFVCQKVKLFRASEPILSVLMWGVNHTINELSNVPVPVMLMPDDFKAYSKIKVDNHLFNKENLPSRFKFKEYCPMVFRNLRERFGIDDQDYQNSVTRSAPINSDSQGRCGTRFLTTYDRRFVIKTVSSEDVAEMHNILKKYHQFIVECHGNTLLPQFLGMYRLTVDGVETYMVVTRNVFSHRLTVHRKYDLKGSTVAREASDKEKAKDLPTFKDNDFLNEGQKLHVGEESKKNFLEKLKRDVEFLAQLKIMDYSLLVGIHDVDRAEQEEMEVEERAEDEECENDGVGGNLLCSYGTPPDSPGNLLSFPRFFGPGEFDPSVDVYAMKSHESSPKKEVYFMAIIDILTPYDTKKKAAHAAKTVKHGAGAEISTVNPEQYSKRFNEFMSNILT
Target,log2 fold change (alvocidib),log2 fold change (Tubastatin A),log2 fold change [1],log2 fold change (defactinib),log2 fold change [2],log2 fold change (encorafenib),log2 fold change [3],log2 fold change (alisertib),log2 fold change [4],log2 fold change (gefitinib),log2 fold change (lapatinib),log2 fold change (pictilisib),log2 fold change (crizotinib),log2 fold change [5],log2 fold change (duvelisib),log2 fold change (gandotinib),log2 fold change (tozasertib),log2 fold change (doramapimod),log2 fold change (bafetinib),log2 fold change [6]
PRKACB isoform 2 (UniProt P22694),0.006,0.003,0.011,0.117,0.118,-0.018,-0.05,0,0.51 (active),0.006,-0.063,-0.042,-0.018,0.141,0.024,-0.071,-0.001,-0.023,-0.04,-0.131
PPP1R8 (UniProt Q12972),-0.095,0.028,-0.025,-0.003,0.044,0.028,-0.049,0.022,-0.012,-0.05,0.025,-0.008,0.021,-0.236,-0.035,0.108,-0.014,-0.011,-0.01,0.091
PPP3CA isoform 2 (UniProt Q08209),0.043,0.017,0.033,0.101,0.01,0.023,0,0.061,-0.001,0.09,-0.008,0.085,0.048,0.075,0.008,-0.099,-0.068,-0.006,-0.026,-0.091
PTGS1 isoform 6 (UniProt P23219),-0.154,0.023,-0.052,-0.119,-0.057,-0.008,0.027,-0.051,0.021,-0.011,0.004,-0.068,0.007,-0.236 (active),-0.001,0.109,0.029,0.036,-0.079,0.093
PEX2 (UniProt P28328),-0.041,-0.104,0.172,0.181,0.118,,,0.115,0.116,-0.372,-0.081,0.035,-0.041,-0.04,-0.031,0.096,,-0.151,-0.218,0.149
PTK2 (UniProt Q05397),0.02,-0.033,0.54 (active),0.518 (active),-0.055,-0.057,-0.126,0.17,0.113,-0.022,-0.116,0.038,0.414,0.007,-0.076,0.396,0.026,,-0.008,-0.117
PMS1 (UniProt P54277),-0.038,-0.046,-0.008,0,-0.039,0.046,0.022,-0.01,,0.049,,-0.028,-0.004,0.018,0.018,-0.063,-0.053,-0.03,-0.064,-0.013
PIP4K2B (UniProt P78356),0.223 (active),0.008,-0.014,0.031,-0.065,0.062,-0.093,-0.036,-0.028,0.013,0.033,0.044,-0.019,0.01,0.006,0.029,-0.029,-0.001,0.164,-0.067
